{"source": "the supplement of paper PMC9135407", "tested_on": "primary human hepatic stellate cells (donor 1)", "test": "scaled lipid accumulation score (0 = DMSO-like, 1 = nortriptyline-like); higher = stronger HSC inactivation (lipid re-accumulation), active = hit call of the paper", "conditions": "48 h", "procedure": "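Primary lipid accumulation screen in primary human hepatic stellate cell myofibroblasts (donor 1, passage 8) in 384-well plates. 100 nL of library compound was pin-transferred into 30 µL medium in duplicate, and cells were treated for 48 h. The 'Scaled' score combines distance from plate baseline, toxicity and reproducibility penalties, and is normalised to nortriptyline (positive) and DMSO (negative) controls on each plate. A hit is defined as scaled >0.85 or among the top 3 wells per plate.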", "key": {"[1]": {"conditions": "library stock concentration: 10 mM"}, "[2]": {"conditions": "library stock concentration: 80 uM"}, "[3]": {"conditions": "library stock concentration: 400 uM"}, "[4]": {"conditions": "library stock concentration: 2 mM"}, "[5]": {"conditions": "library stock concentration: 3.33 mM"}, "[6]": {"conditions": "library stock concentration: 1 mM"}}, "note": "Where a name gives a salt, the structure may show the parent alone. In all, about 5,800 compounds went through this assay and about 620 (11%) showed activity. Many of the other results were omitted from the sample, so actives are more common in it than they were. Unmarked numbers belong to inactive results.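 Rule for the calls: active = score above a cut-off or among the top three wells of a plate; in these data no inactive exceeds 0.85.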"}
{"smiles": "NC/C=C/C(=O)O", "note": "[(E)-4-amino-2-butenoic acid]", "values": [{"measurement": "scaled lipid accumulation score", "setting": "[1]", "result": "≤ 0"}]}
{"smiles": "CCn1cc(-c2ccnc3[nH]c(-c4cccc(CN(C)C)c4)cc23)c(-c2ccc(NC(=O)N(C)C)cc2)n1", "note": "[listing 1 of 2 here]", "values": [{"measurement": "scaled lipid accumulation score", "setting": "[2]", "result": "≤ 0"}, {"measurement": "scaled lipid accumulation score", "setting": "[3]", "result": "≤ 0"}, {"measurement": "scaled lipid accumulation score", "setting": "[4]", "result": 0.222}]}
{"smiles": "CCn1cc(-c2ccnc3[nH]c(-c4cccc(CN(C)C)c4)cc23)c(-c2ccc(NC(=O)N(C)C)cc2)n1", "note": "[listing 2 of 2 here]", "values": [{"measurement": "scaled lipid accumulation score", "setting": "[1]", "result": "0.863 (active)"}]}
{"smiles": "CN(C)C(=O)Nc1cccc(-c2ccc(N(C)C)cc2)c1", "note": "[Atglistatin]", "values": [{"measurement": "scaled lipid accumulation score", "setting": "[5]", "result": 0.012}, {"measurement": "scaled lipid accumulation score", "setting": "[1]", "result": 0.076}]}
{"smiles": "NCCNCCNCCN", "note": "[Trientine hydrochloride]", "values": [{"measurement": "scaled lipid accumulation score", "setting": "library stock concentration: 9.1 mM", "result": "≤ 0"}]}
{"smiles": "CC(=O)Oc1ccc2c(c1)CC[C@@H]1[C@@H]2CC[C@]2(C)[C@@H](OC(C)=O)CC[C@@H]12", "note": "[Estradiol diacetate]", "values": [{"measurement": "scaled lipid accumulation score", "setting": "[1]", "result": "≤ 0"}]}
{"smiles": "N#C[C@@H]1C[C@@H]2C[C@@H]2N1C(=O)[C@@H](N)C12CC3CC(CC(O)(C3)C1)C2", "values": [{"measurement": "scaled lipid accumulation score", "setting": "[1]", "result": "≤ 0"}]}
{"smiles": "N#C[C@@H]1C[C@@H]2C[C@@H]2N1C(=O)[C@@H](N)C12CC3CC(CC(O)(C3)C1)C2", "note": "[Saxagliptin]", "values": [{"measurement": "scaled lipid accumulation score", "setting": "[5]", "result": "≤ 0"}, {"measurement": "scaled lipid accumulation score", "setting": "[1]", "result": "≤ 0"}]}
{"smiles": "O=C(O)CCC/C=C\\C[C@H]1C(=O)C[C@@H](O)[C@@H]1/C=C/[C@@H](O)Cc1ccccc1", "note": "[16-phenyl tetranor Prostaglandin E2]", "values": [{"measurement": "scaled lipid accumulation score", "setting": "[6]", "result": "≤ 0"}]}
{"smiles": "CCCCn1c(=O)c2[nH]c(C34CC5CC(CC3C5)C4)nc2n(CCCO)c1=O", "values": [{"measurement": "scaled lipid accumulation score", "setting": "[1]", "result": "≤ -0.001"}]}
{"smiles": "CN1CCN2c3ncccc3Cc3ccccc3C2C1", "note": "(centres undefined) [Mirtazepine]", "values": [{"measurement": "scaled lipid accumulation score", "setting": "[1]", "result": 0.053}]}
{"smiles": "CN1CCN2c3ccccc3Cc3ccccc3C2C1", "note": "(centres undefined) [Mianserin HCl]", "values": [{"measurement": "scaled lipid accumulation score", "setting": "[5]", "result": 0.172}, {"measurement": "scaled lipid accumulation score", "setting": "[1]", "result": 0.188}]}
{"smiles": "CN1CCN2c3ccccc3Cc3ccccc3C2C1", "note": "(centres undefined) [Mianserin hcl]", "values": [{"measurement": "scaled lipid accumulation score", "setting": "library stock concentration: 7.6 mM", "result": 0.348}]}
{"smiles": "CN1CCN2c3ncccc3Cc3ccccc3C2C1", "note": "(centres undefined) [mirtazapine]", "values": [{"measurement": "scaled lipid accumulation score", "setting": "[1]", "result": 0.317}]}
{"smiles": "CN1CCN2c3ccccc3Cc3ccccc3C2C1", "note": "(centres undefined) [Mianserine hydrochloride]", "values": [{"measurement": "scaled lipid accumulation score", "result": 0.681}]}
{"smiles": "CN1CCN2c3ccccc3Cc3ccccc3C2C1.Cl", "note": "(centres undefined) [Mianserin hydrochloride]", "values": [{"measurement": "scaled lipid accumulation score", "setting": "[1]", "result": "0.869 (active)"}]}
{"smiles": "CN1CCN2c3ccccc3Cc3ccccc3C2C1", "note": "(centres undefined) [Mianserin hydrochloride]", "values": [{"measurement": "scaled lipid accumulation score", "setting": "library stock concentration: 6.6 mM", "result": 0.236}, {"measurement": "scaled lipid accumulation score", "setting": "[1]", "result": 0.398}]}
{"smiles": "CN1CCN2c3ncccc3Cc3ccccc3C2C1", "note": "(centres undefined)", "values": [{"measurement": "scaled lipid accumulation score", "setting": "[1]", "result": 0.409}]}
{"smiles": "CN1CCN2c3ncccc3Cc3ccccc3C2C1", "note": "(centres undefined) [Mirtazapine]", "values": [{"measurement": "scaled lipid accumulation score", "setting": "[5]", "result": "≤ 0"}, {"measurement": "scaled lipid accumulation score", "setting": "[1]", "result": 0.104}]}
{"smiles": "Cc1c(C)c2c(c(C)c1O)CC[C@@](C)(CCC[C@H](C)CCC[C@H](C)CCCC(C)C)O2", "note": "(racemic) [Tocopherol (R,S)]", "values": [{"measurement": "scaled lipid accumulation score", "result": "≤ 0"}]}
{"smiles": "CN1CCN(c2c(F)cc3c(=O)c(C(=O)O)cn(CCF)c3c2F)CC1", "note": "[Fleroxacin]", "values": [{"measurement": "scaled lipid accumulation score", "setting": "library stock concentration: 5.4 mM", "result": "≤ 0"}]}
{"smiles": "CCCCCC(=O)/C=C/C=C\\C/C=C\\C/C=C\\CCCC(=O)O", "note": "[15-Ketoicosatetraenoic acid]", "values": [{"measurement": "scaled lipid accumulation score", "setting": "library stock concentration: 100 uM", "result": "≤ -0.021"}]}
{"smiles": "COc1ccc(CNC(=O)Nc2ncc([N+](=O)[O-])s2)cc1", "note": "[listing 1 of 2 here]", "values": [{"measurement": "scaled lipid accumulation score", "setting": "[1]", "result": "0.864 (active)"}]}
{"smiles": "CC(=O)Nc1ncc([N+](=O)[O-])s1", "values": [{"measurement": "scaled lipid accumulation score", "setting": "[1]", "result": "≤ 0"}]}
{"smiles": "COc1ccc(CNC(=O)Nc2ncc([N+](=O)[O-])s2)cc1", "note": "[listing 2 of 2 here]", "values": [{"measurement": "scaled lipid accumulation score", "setting": "[5]", "result": 0.006}]}
{"smiles": "CC(=O)Nc1ncc([N+](=O)[O-])s1", "note": "[Nithiamide]", "values": [{"measurement": "scaled lipid accumulation score", "setting": "[5]", "result": "≤ 0"}, {"measurement": "scaled lipid accumulation score", "setting": "[1]", "result": "≤ -0.001"}]}
{"smiles": "COc1ccc(CNC(=O)Nc2ncc([N+](=O)[O-])s2)cc1", "note": "[GSK-3b Inhibitor VIII]", "values": [{"measurement": "scaled lipid accumulation score", "setting": "[5]", "result": "≤ 0"}]}
{"smiles": "O=C(c1ccccc1)c1ccc(N2CCOCC2)cc1O", "note": "[DNA-PK Inhibitor V]", "values": [{"measurement": "scaled lipid accumulation score", "setting": "[5]", "result": "≤ 0"}]}
{"smiles": "CCCCC(C)(C)[C@H](O)/C=C/[C@H]1C(=O)C[C@H](O)[C@@H]1C/C=C\\CCCC(=O)O", "note": "[16,16-dimethyl Prostaglandin D2]", "values": [{"measurement": "scaled lipid accumulation score", "setting": "[6]", "result": "≤ 0"}]}
{"smiles": "O=C1NC(=O)[C@@H](c2cn3c4c(cccc24)CCC3)[C@@H]1c1c[nH]c2ccccc12", "note": "[Tivantinib]", "values": [{"measurement": "scaled lipid accumulation score", "setting": "[2]", "result": "≤ -0.009"}, {"measurement": "scaled lipid accumulation score", "setting": "[3]", "result": 0.071}, {"measurement": "scaled lipid accumulation score", "setting": "[4]", "result": "≤ -0.009"}, {"measurement": "scaled lipid accumulation score", "setting": "[1]", "result": 0.169}]}
{"smiles": "CCCCCC(=O)CC[C@H]1C(=O)C[C@H](O)[C@@H]1C/C=C\\CCCC(=O)O", "note": "[13,14-dihydro-15-keto Prostaglandin D2]", "values": [{"measurement": "scaled lipid accumulation score", "setting": "[6]", "result": "≤ 0"}]}
{"smiles": "COc1cc(N2CCN(C)CC2)ccc1Nc1nccc(-c2cn(C)c3cnccc23)n1", "values": [{"measurement": "scaled lipid accumulation score", "setting": "[5]", "result": "≤ -0.009"}, {"measurement": "scaled lipid accumulation score", "setting": "[1]", "result": 0.446}]}
